In PubChem BioAssay (Tox21) one finds Potency and outcome data, which are given here for 30 compounds.

The nature of assay [1]: qHTS assay to identify small molecule antagonists of the retinoid acid receptor (RAR) signaling pathway - cell viability counter screen (AID 1159551). Also: nearly all actives have a fitted effect of over 35% in size. Also: potency is read from the fitted curve at half-maximal effect. In outline: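 Following overnight attachment, C3RL4 reporter cells received DMSO-dissolved compounds and then retinol (1 uM final). Six hours later at 37 C, ATP content was measured by CellTiter-Glo luminescence.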
A general note: qHTS replaces the single test concentration by a dilution series.

Assay [2] is described as follows: qHTS assay to identify small molecule antagonists of the retinoic acid receptor (RAR) signaling pathway (AID 1159552; also: nearly all actives have a fitted effect of over 50% in size; also: potency is read from the fitted curve at half-maximal effect). The procedure, abridged: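 Readout: luciferase luminescence, 30 min post-reagent at RT. Setup: C3RL4 RARE reporter cells, compounds plus retinol 1 uM final, 6 hr incubation at 37 C and 5% CO2.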
A short description of assay [3]: qHTS assay to identify small molecule antagonists of the estrogen related receptor (ERR) signaling pathway from Tox21 library - cell viability counter screen (AID 1224834). Also: nearly all actives have a fitted effect of over 30% in size. Also: potency is read from the fitted curve at half-maximal effect. In outline:
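Viability readout (CellTiter-Fluor fluorescence, 30 min at 37 C) multiplexed with the ERR assay; cells treated 17.5 h at 37 C with compounds delivered in DMSO.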

Assay [4] deals with Luciferin 4-monooxygenase (Photinus pyralis) (UniProt P08659). The assay is described as follows: qHTS assay to identify small molecule inhibitors of firefly luciferase (AID 1224835). Also: nearly all actives have a fitted effect of over 25% in size. Also: potency is read from the fitted curve at half-maximal effect. The procedure, abridged: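 Biochemical qHTS: compounds run as interplate titrations against purified firefly enzyme, with D-luciferin and ATP each at its KM concentration. Light output recorded by CCD imaging.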

Assay [5] in a line: qHTS assay to identify small molecule agonists of the retinoic acid receptor (RAR) signaling pathway (AID 1159553). Also: potency is read from the fitted curve at half-maximal effect. The procedure, abridged: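 Cell line C3RL4, RARE luciferase reporter. Treatment: compounds in DMSO, 6 hr, 37 C, 5% CO2, after overnight plating. Detection: luminescence, 30 min RT after reagent.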
Assay [6] in a line: qHTS assay to identify small molecule antagonists of the estrogen related receptor (ERR) signaling pathway (AID 1224819; also: potency is read from the fitted curve at half-maximal effect; nearly all actives have a fitted effect of over 50% in size). In outline: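 LOPAC library screened for antagonism as reduced One-Glo luminescence in ERR reporter cells (2,000/well). Compounds were added after 6 h pre-incubation and left 18 h at 37C; reading followed a 30 min room-temperature reagent step.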
A short description of assay [7]: qHTS assay to identify small molecule agonists of the estrogen related receptor (ERR) signaling pathway (AID 1224820). In outline: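 Quantitative HTS of the LOPAC library used NTP ERR reporter cells treated 18 h at 37 C. Signal is luminescence after One-Glo addition and a 30 min room-temperature incubation.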
The subject of assay [8] is estrogen-related receptor alpha (ERRalpha) with PGC-1alpha coactivator, human. The assay can be described thus: qHTS assay to identify small molecule antagonists of the estrogen related receptor signaling pathway with the pleiotropic PPARgamma coactivator (PGC) (AID 1224821; calls by dose curve; also: nearly all actives have a fitted effect of over 50% in size; also: potency is read from the fitted curve at half-maximal effect). The procedure, abridged:
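Quantitative HTS for antagonism: PGC/ERR cells received compounds after 6 h attachment and were incubated 18 h at 37 C, with luminescence (One-Glo) as the endpoint.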

A short description of assay [9]: qHTS assay to identify small molecule antagonists of the estrogen related receptor signaling pathway with the pleiotropic PPARgamma coactivator (PGC) cell viability counter screen (AID 1224822; also: potency is read from the fitted curve at half-maximal effect;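 also: viability read after 17.5 h compound exposure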). In outline:
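qHTS format, DMSO compound stocks pin-transferred onto PGC/ERR cells 6 h after plating; 17.5 h exposure at 37 C, then CellTiter-Fluor fluorescence.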

Assay [10] can be described thus: qHTS assay to identify small molecule agonists of the estrogen related receptor signaling pathway with the pleiotropic PPARgamma coactivator (PGC) (AID 1224823). In outline: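 Cell-based luciferase assay in the NTP-supplied PGC/ERR line, 2,000 cells/well; 18 h compound exposure at 37 C, luminescence after One-Glo.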

“And” between values parts separate entries of the source, which are not always exact repeats. Equal entries are not always repeated. Inconclusive results are not listed. Where a structure was tested more than once in an assay, its records may differ in their call. The source made the active and inactive calls. Unless noted, calls follow the shape of the dose curve; as a rule, active = well fitted curve in the direction sought with a large enough effect in the repeat runs; inconclusive = weak or mixed curves; inactive = no such curve, though single readings can be large; an effect the other way counts as inactive or inconclusive.

Chain of Luciferin 4-monooxygenase (Photinus pyralis) (P08659 whole entry, looked up): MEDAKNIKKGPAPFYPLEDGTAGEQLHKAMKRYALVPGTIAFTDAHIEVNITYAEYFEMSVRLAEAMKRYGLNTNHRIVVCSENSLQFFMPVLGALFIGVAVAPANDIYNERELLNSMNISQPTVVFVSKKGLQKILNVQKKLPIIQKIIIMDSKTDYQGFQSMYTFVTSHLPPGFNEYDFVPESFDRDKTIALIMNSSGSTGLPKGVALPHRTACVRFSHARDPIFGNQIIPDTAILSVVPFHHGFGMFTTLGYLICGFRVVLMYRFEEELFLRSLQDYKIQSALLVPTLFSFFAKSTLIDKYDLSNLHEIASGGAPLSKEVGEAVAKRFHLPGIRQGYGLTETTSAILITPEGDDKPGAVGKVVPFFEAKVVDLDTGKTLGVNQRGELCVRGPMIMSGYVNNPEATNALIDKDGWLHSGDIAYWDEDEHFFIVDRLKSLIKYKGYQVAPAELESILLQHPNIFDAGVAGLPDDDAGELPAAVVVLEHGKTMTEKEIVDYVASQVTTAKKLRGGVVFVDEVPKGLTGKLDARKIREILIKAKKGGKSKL

Take `CCCCCCCCCCCCc1ccccc1O`: the Potency in [1] is 61.1 µM (active); in [2] it was 47.9 µM (active) and 54.5 µM (active); in assay [3], 43.3 µM (active). Moreover, the Potency result in [4] is “inactive”.

Consider `Nc1ccc(O)cc1`, for which the Potency entry in assay [1] and in assay [2] was “inactive” in each case. In addition, the Potency in assay [3] was 31.8 µM (active) and inactive; in assay [4], 65.7 µM (active) and inactive.

`CC(C)(C)c1ccc(O)c(C(C)(C)C)c1`: the Potency was 54.3 µM (active) and 54.5 µM (active) in [1]; 48.4 µM (active) and 61.1 µM (active) in assay [3]. In addition, the Potency entry in assay [5] and in [4] was “inactive” in each case.

On to `CC(C)CCOC(=O)c1ccc(N(C)C)cc1`, for which the Potency result in [1], in [2] and in [3] was “inactive” each time. Moreover, the Potency in [4] is 3.47 µM (active).

For `CCc1ccc(C(c2ccc(CC)cc2)C(Cl)Cl)cc1`, the Potency result in [1], in assay [2], in assay [3] and in assay [4] was “inactive” throughout.

With `CCN(CC)CCOc1ccc(/C(=C(\Cl)c2ccccc2)c2ccccc2)cc1`, the Potency in assay [1] is 49.6 µM (active); in assay [2] it was 24.8 µM (active); in assay [3], 55.6 µM (active) and 26.6 µM (active).

With `CCCCOCCOC(=O)c1ccccc1C(=O)OCCOCCCC`, the Potency result in assay [1], in [2], in assay [3] and in assay [4] was “inactive” throughout.

For the compound `O=C(O)c1cc(Cl)cc(Cl)c1`, the Potency result in assay [1], in assay [2], in assay [3] and in assay [4] was “inactive” throughout.

Take `Cc1c(O)cccc1C(=O)N[C@@H](CSc1ccccc1)[C@H](O)CN1C[C@H]2CCCC[C@H]2C[C@H]1C(=O)NC(C)(C)C`: the Potency entry in assay [1], in assay [8] and in [4] was “inactive” in each case. In addition, the Potency in [6] was 19.6 µM (active); in [9], 10.6 µM (active); in assay [3] it was 8.41 µM (active) and 11.9 µM (active). The result in [7] and in assay [10] was inactive.

For `COc1ccc(CCN2CCC(Nc3nc4ccccc4n3Cc3ccc(F)cc3)CC2)cc1`, the Potency is 44.2 µM (active) in assay [1]; 2.11 µM (active) in [2]; 22.2 µM (active) and 26.6 µM (active) in assay [3].

With `O=C(Oc1ccccc1)c1ccccc1O`, the Potency result in assay [1], in assay [2] and in assay [3] was “inactive” in each case. Besides, the Potency in assay [4] is 31.9 µM (active) and 22.4 µM (active).

Turning to `c1ccc2c(c1)-c1cccc3c1c-2cc1ccccc13`, the Potency entry in assay [1], in [2] and in assay [3] was “inactive” throughout. Moreover, the Potency in [4] was 7.1 µM (active).

On to `Nc1cc(Cl)c(-c2cc(Cl)c(N)cc2Cl)cc1Cl`, for which the Potency in [1] was 30.6 µM (active); in assay [3] it was 48.5 µM (active) and 30.6 µM (active). Further, the Potency entry in [5] and in [4] was “inactive” each time.

On to `C=C(C)C1CC=C(C)C(OC(C)=O)C1` (centres undefined), for which the Potency entry in assay [1], in [2], in assay [3] and in assay [4] was “inactive” throughout.

On to `Cc1cccc(O)c1C`, for which the Potency result in [1], in [2], in assay [3] and in assay [4] was “inactive” throughout.

In the case of `CNCCC(Oc1ccc(C(F)(F)F)cc1)c1ccccc1` (centres undefined), the Potency result in [1] is “inactive”. Besides, the Potency in [2] is 53.8 µM (active); in assay [3], 60.3 µM (active).

Regarding `O=C1NCC2(CCN(CCc3ccccc3)CC2)O1`, the Potency entry in assay [1], in [2], in [9], in assay [3] and in assay [4] was “inactive” in each case.

Consider `OCCOCCN1CCN(C(c2ccccc2)c2ccc(Cl)cc2)CC1` (centres undefined), for which, in assay [1], the Potency result was “inactive”. For the same compound, the Potency in [2] is 60.3 µM (active) and inactive; in [3], 30.2 µM (active); in assay [4] it was “inactive and 27.5 µM (active)”.

For the compound `O=Cc1ccc(Cl)cc1`, the Potency entry in assay [1], in assay [2], in assay [3] and in assay [4] was “inactive” each time.

Consider `c1cc(C(c2ccc(OCC3CO3)cc2)C(c2ccc(OCC3CO3)cc2)c2ccc(OCC3CO3)cc2)ccc1OCC1CO1` (centres undefined), for which the Potency result in assay [1], in assay [2] and in [3] was “inactive” each time. Moreover, the Potency in [4] was 16.5 µM (active).

Take `CN(C)c1ccc2nc3ccc(=[N+](C)C)cc-3sc2c1`: the Potency in assay [1] is 13.1 µM (active) and 30.6 µM (active) and 23.7 µM (active); in assay [5], 2.94 µM (active) and 1.37 µM (active) and 1.68 µM (active); in assay [3] it was 4.16 µM (active) and 6.11 µM (active) and 5.96 µM (active); in assay [4] it was 15.3 µM (active) and 20 µM (active) and 17.4 µM (active).

Consider `CC(N)=O`, for which the Potency entry in assay [1], in [2], in assay [9], in assay [3] and in assay [4] was “inactive” in each case.

Turning to `Cc1cccc([N+](=O)[O-])c1C(=O)O`, the Potency entry in [1], in assay [2], in assay [3] and in [4] was “inactive” in each case.

For `O=C(Nc1ccccc1SSc1ccccc1NC(=O)c1ccccc1)c1ccccc1`, the Potency entry in assay [1] was “inactive”. Moreover, the Potency was 15.4 µM (active) in assay [2]; 43.5 µM (active) and 48.6 µM (active) in assay [3]; 5.05 µM (active) and 2.52 µM (active) in assay [4].

`Cc1cc(Cc2cc(C)cc(C(C)(C)C)c2O)c(O)c(C(C)(C)C)c1`: the Potency in assay [1] is 54.8 µM (active) and 48.6 µM (active); in assay [2], 43.5 µM (active) and 61.1 µM (active); in assay [3] it was 48.8 µM (active) and 43.3 µM (active). Further, the Potency entry in assay [4] is “inactive”.

Regarding `C=CC(=O)OCCCCCCOC(=O)C=C`, the Potency result in assay [5] is “inactive”.

With `Oc1c(Cl)cc(Cl)c(Cl)c1Cc1c(O)c(Cl)cc(Cl)c1Cl`, the Potency entry in assay [5] is “inactive”.

For the compound `CCN(CC)C(=S)SSC(=S)N(CC)CC`, the Potency in assay [8] is 386 nM (active) and 1.39 µM (active). For the same compound, the result in [10] was inactive.

With `NC(=Nc1ccccc1)Nc1ccccc1`, the Potency result in assay [8] was “inactive”.

For the compound `COC(=O)[C@H]1[C@H]2C[C@@H]3c4[nH]c5cc(OC)ccc5c4CCN3C[C@H]2C[C@@H](OC(=O)c2cc(OC)c(OC)c(OC)c2)[C@@H]1OC`, in assay [10], the outcome was inactive.
